According to PubChem BioAssay (EPA / NIEHS):
Values joined by “and” are separate entries in the source; they are usually repeats but may differ in a detail not shown here. Equal entries are not always repeated. Records with an inconclusive call do not appear. Where a structure was tested more than once in an assay, its records may differ in their call. Active and inactive are the calls of the source. The calls were made as follows, unless noted: active = hit-call score of the fitted dose curve at least 0.9, where 1 is the maximum; inactive = score below 0.9.

Assays:
[1] = target: Estrogen receptor (Homo sapiens) (UniProt P03372); assay: ATG_ERa_TRANS: Attagene TRANS-FACTORIAL HepG2 Assay for human Estrogen Receptor alpha (ERa) (AID 2282970; active = hit-call score of the fitted dose curve at least 0.9, where 1 is the maximum); details: HepG2 Attagene TRANS ERa GAL4 reporter, mRNA
How it was run: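 Human liver HepG2, transient transfection of multiple GAL4-UAS reporter units; TRANS format (exogenous NR-Gal4 chimera). 24 h dosing. Readout: reporter mRNA, RT-PCR, 6-FAM primer extension, HpaI digest, capillary electrophoresis. Positive direction vs DMSO.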

[2] = target: Glucocorticoid receptor (Homo sapiens) (UniProt P04150); assay: ATG_GR_TRANS: Attagene TRANS-FACTORIAL HepG2 Assay for human Glucocorticoid Receptor (GR) (AID 2282978; active = hit-call score of the fitted dose curve at least 0.9, where 1 is the maximum;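 also: activators score as hits since higher reporter transcript over DMSO is fitted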); details: HepG2 Attagene TRANS GR reporter, mRNA transcription
How it was run: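 Exogenous NR-GAL4 fusion activity was assessed through induced GAL4-UAS reporter transcripts in transfected human HepG2 cells, quantified after 24 h by RT-PCR and fluorescent capillary electrophoresis with DMSO as baseline.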

[3] = target: Estrogen receptor beta (Homo sapiens) (UniProt Q92731); assay: OT_ER_ERbERb_0480: Odyssey Thera (OT) 8-hour HEK293T Protein-Complementation Assay for Estrogen Receptor-beta/-beta Homodimer (AID 2283357; active = hit-call score of the fitted dose curve at least 0.9, where 1 is the maximum;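 also: active means signal gain over DMSO baseline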)
How it was run: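 Cells (HEK293T, stable ER-beta LBD PCA pair) are treated 8 hours, fixed and Draq5-stained; signal is fluorescence intensity increase relative to vehicle, fitted in the gain direction.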

[4] = target: Estrogen receptor beta (Homo sapiens) (UniProt Q92731); assay: OT_ER_ERbERb_1440: Odyssey Thera (OT) 24-hour HEK293T Protein-Complementation Assay for Estrogen Receptor-beta/-beta Homodimer (AID 2283380; active = hit-call score of the fitted dose curve at least 0.9, where 1 is the maximum;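 also: fluorescence gain from ER beta LBD homodimer complementation read by laser scanning cytometry; scored as signal increase over DMSO baseline for both agonists and antagonists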)
How it was run: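 Fluorescence increase, nuclear for agonists or whole-cell for antagonists, relative to DMSO vehicle, quantified by laser scanning cytometer after fixation and Draq5 staining. Readout from 24 h treatment of HEK293T cells carrying complementation-paired ER beta LBD (aa 310-547).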

[5] = target: Retinoic acid receptor RXR-alpha (Homo sapiens) (UniProt P19793); assay: OT_NURR1_NURR1RXRa_0480: Odyssey Thera (OT) 8-hour HEK293T Protein Complementation Assay for Nurr1/retinoid X receptor (RXR) (AID 2283385; active = hit-call score of the fitted dose curve at least 0.9, where 1 is the maximum)
How it was run: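 HEK293T cells expressing Nurr1 and RXRα fused to reporter fragments (protein-fragment complementation); fluorescence measured 8 h after dosing. Gain of signal fitted relative to DMSO.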

[6] = ACEA_AR_antagonist_AUC_viability: ACEA Biosciences xCELLigence Real-Time Cell Analysis on Androgen Receptor Antagonism for Viability (AID 2283776; active = hit-call score of the fitted dose curve at least 0.9, where 1 is the maximum;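 also: hits lower the growth signal relative to DMSO meaning cytotoxicity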)
How it was run: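 22Rv1 human prostate cancer cells were seeded on electrode plates, monitored overnight, then exposed to eight 1:4 dilutions from 100 uM final. Impedance-based growth kinetics at 80 h gave an AUC viability endpoint normalized to DMSO.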

[7] = BSK_3C_Vis: BioMAP Diversity Plus: 3C Assay for Morphology Visualization (AID 2283025); details: primary human endothelial cells (HUVEC);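 also: fitted both ways so gain or loss versus DMSO counts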;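 as to AC50: light microscopy image of cell morphology used as background control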
How it was run: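 Human umbilical vein endothelial cell morphology was inspected by light microscopy 24 h after chemical dosing; scored bidirectionally relative to DMSO.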

[8] = read-out: Transforming growth factor beta 1 (TGFb1), TGFB1 (gene 7040); assay: BSK_KF3CT_TGFb1: BioMAP Diversity Plus: KF3CT Assay for Transforming growth factor beta 1 (TGFb1) Biomarker Activity (AID 2283072); details: primary human keratinocytes with fibroblasts; actives raise or lower the signal
How it was run: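 Human keratinocyte/foreskin fibroblast co-culture; TGF-b1 measured by ELISA 24 h after dosing, fitted bidirectionally versus DMSO. Cytotoxicity checked in parallel cultures by total protein (SRB staining, 560 nm).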

[9] = target: Steroid hormone receptor ERR1 (Homo sapiens) (UniProt P11474); assay: ATG_ERRa_TRANS: Attagene TRANS-FACTORIAL HepG2 Assay for human Estrogen-Related Receptor alpha (ERRa) (AID 2282971; active = hit-call score of the fitted dose curve at least 0.9, where 1 is the maximum); details: HepG2 Attagene TRANS reporter, ERRa transactivation
How it was run: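 Reporter transcript induction was quantified by RT-PCR and capillary electrophoresis of FAM-labelled, HpaI-cut products after 24 h treatment of HepG2 cells carrying transiently transfected GAL4-UAS reporter units and an exogenous ERRa-Gal4 fusion; activity scored as increase over DMSO.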

[10] = BSK_BT_PBMCCytotoxicity: PBMC Cytotoxicity Assessment in the BioMAP Diversity Plus: BT Assay (AID 2284225); details: primary human B cells with PBMC;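 also: PBMC viability measured by Alamar Blue dye reduction fluorescence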
How it was run: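 PBMC (75,000/well) pretreated with compound 1 h, then activated with SEB and TSST-1 (20 ng/mL each final), incubated 90 h; Alamar Blue added 6 h, fluorescence read at 546/580 nm. Fitted relative to DMSO.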

[11] = read-out: Secreted IgG (sIgG), gene 3500; assay: BSK_BT_sIgG: BioMAP Diversity Plus: BT Assay for Secreted IgG (sIgG) Biomarker Activity (AID 2284226); details: primary human B cells with PBMC
How it was run: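 Human B cell plus PBMC co-culture; secreted IgG measured by ELISA 24 h after chemical dosing. Response fitted in positive direction relative to DMSO baseline.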

[12] = read-out: Interleukin 6 (IL6), IL6 (gene 3569); assay: BSK_BT_xIL6: BioMAP Diversity Plus: BT Assay for Interleukin 6 (IL6) Biomarker Activity (AID 2284228); details: primary human B cells with PBMC
How it was run: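 B cells and peripheral blood mononuclear cells (human primary co-culture) were dosed with chemical, and after 24 h IL-6 released into the medium was measured by Luminex xMAP. Responses were analysed as gain of signal over DMSO control.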

[13] = read-out: Interleukin 17A (IL17A), IL17A (gene 3605); assay: BSK_BT_xIL17A: BioMAP Diversity Plus: BT Assay for Interleukin 17A (IL17A) Biomarker Activity (AID 2284229); details: primary human B cells with PBMC
How it was run: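 Secreted IL-17A was the measured endpoint, read by Luminex xMAP multiplex in supernatants of a human B cell/PBMC co-culture harvested 24 h after chemical dosing. Signal increase relative to DMSO defined activity.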

[14] = read-out: Collagen III, COL3A1 (gene 1281); assay: BSK_MyoF_CollagenIII: BioMAP Diversity Plus: MyoF Assay for Collagen III Biomarker Activity (AID 2284239); details: primary human lung fibroblasts
How it was run: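 ELISA read-out of collagen III from human lung fibroblasts after 24 h of chemical treatment. The DMSO control served as negative control and baseline, with values fitted in the positive direction.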

[15] = read-out: Actin alpha 1 (ACTA1), ACTA1 (gene 58); assay: BSK_MyoF_ACTA1: BioMAP Diversity Plus: MyoF Assay for Actin alpha 1 (ACTA1) Biomarker Activity (AID 2284244); details: primary human lung fibroblasts
How it was run: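 Human lung fibroblast (MyoF system) cultures dosed with test chemical; alpha-SMA measured by ELISA 24 h after dosing, normalized to DMSO control. Cytotoxicity tracked in parallel cultures by SRB total-protein staining.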

[16] = read-out: Interleukin 2 (IL2), IL2 (gene 3558); assay: BSK_BT_xIL2: BioMAP Diversity Plus: BT Assay for Interleukin 2 (IL2) Biomarker Activity (AID 2284245); details: primary human B cells with PBMC
How it was run: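 Human B cell plus PBMC co-culture, 24 h after chemical dosing; secreted IL-2 quantified by Luminex xMAP multiplex, fitted for signal gain against DMSO baseline.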

[17] = read-out: Basic fibroblast growth factor (bFGF), FGF2 (gene 2247); assay: BSK_MyoF_bFGF: BioMAP Diversity Plus: MyoF Assay for Basic fibroblast growth factor (bFGF) Biomarker Activity (AID 2284246); details: primary human lung fibroblasts
How it was run: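 Human lung fibroblast cultures were dosed and measured 24 h later in 96-well format. bFGF biomarker levels quantified by ELISA, with activity fitted in the positive direction against DMSO.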

[18] = target: Retinoic acid receptor alpha (Homo sapiens) (UniProt P10276); assay: ATG_DR5_RAR_CIS: Attagene CIS-FACTORIAL HepG2 Assay for human Retinoic Acid Receptor Alpha (RARE), DR5 submotif (AID 2282934); details: HepG2 Attagene cis-factorial RARE DR5 reporter, mRNA; actives raise or lower the signal;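 as to AC50: reporter responds to endogenous RAR alpha beta and gamma in HepG2 not RARA alone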
How it was run: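 Reporter transcripts from a DR5-regulated unit, measured via RT-PCR plus capillary electrophoresis, reflect endogenous RAR activity in transiently transfected human HepG2 liver cells. Exposure lasted 24 h; gain or loss of signal scored against DMSO.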

[19] = ACEA_AR_agonist_AUC_viability: ACEA Biosciences xCELLigence Real-Time Cell Analysis on Androgen Receptor Agonism for Viability (AID 2283775; active = hit-call score of the fitted dose curve at least 0.9, where 1 is the maximum;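 as to AC50: viability read 80 hours after compound addition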)
How it was run: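 Real-time impedance tracking of 22Rv1 growth, readings every 5 min for 5 h then hourly; area-under-curve viability endpoint at 80 hours, relative to DMSO. Compounds at eight concentrations, 1:4 steps, top 100 uM, n = 2.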

Measured: AC50

Sequence of Steroid hormone receptor ERR1 (Homo sapiens) (P11474 whole entry, looked up, the tested form may be a part): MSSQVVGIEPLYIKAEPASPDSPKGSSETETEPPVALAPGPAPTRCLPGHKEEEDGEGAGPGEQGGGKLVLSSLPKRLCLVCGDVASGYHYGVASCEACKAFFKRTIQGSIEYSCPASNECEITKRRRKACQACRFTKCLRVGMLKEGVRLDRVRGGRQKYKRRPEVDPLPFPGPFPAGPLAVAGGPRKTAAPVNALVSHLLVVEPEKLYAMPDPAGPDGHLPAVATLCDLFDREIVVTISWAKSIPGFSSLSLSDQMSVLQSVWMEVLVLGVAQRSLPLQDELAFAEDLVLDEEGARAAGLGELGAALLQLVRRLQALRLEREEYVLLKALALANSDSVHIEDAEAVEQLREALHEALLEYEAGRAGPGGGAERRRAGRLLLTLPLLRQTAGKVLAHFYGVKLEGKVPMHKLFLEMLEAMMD
Sequence of Retinoic acid receptor RXR-alpha (Homo sapiens) (P19793 whole entry, looked up, the tested form may be a part): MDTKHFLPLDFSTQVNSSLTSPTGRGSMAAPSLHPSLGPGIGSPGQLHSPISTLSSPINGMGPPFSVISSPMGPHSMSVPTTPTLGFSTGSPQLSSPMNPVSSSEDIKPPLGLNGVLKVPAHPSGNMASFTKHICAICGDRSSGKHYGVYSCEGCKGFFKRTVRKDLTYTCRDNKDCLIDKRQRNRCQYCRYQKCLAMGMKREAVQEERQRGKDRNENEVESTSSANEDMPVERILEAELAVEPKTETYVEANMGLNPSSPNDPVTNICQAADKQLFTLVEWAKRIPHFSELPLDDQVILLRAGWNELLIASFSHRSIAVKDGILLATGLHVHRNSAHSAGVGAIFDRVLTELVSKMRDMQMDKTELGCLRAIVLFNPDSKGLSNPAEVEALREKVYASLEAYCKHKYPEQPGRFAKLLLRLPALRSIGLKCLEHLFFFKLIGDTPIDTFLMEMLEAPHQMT
Sequence of Estrogen receptor beta (Homo sapiens) (Q92731 whole entry, looked up, the tested form may be a part): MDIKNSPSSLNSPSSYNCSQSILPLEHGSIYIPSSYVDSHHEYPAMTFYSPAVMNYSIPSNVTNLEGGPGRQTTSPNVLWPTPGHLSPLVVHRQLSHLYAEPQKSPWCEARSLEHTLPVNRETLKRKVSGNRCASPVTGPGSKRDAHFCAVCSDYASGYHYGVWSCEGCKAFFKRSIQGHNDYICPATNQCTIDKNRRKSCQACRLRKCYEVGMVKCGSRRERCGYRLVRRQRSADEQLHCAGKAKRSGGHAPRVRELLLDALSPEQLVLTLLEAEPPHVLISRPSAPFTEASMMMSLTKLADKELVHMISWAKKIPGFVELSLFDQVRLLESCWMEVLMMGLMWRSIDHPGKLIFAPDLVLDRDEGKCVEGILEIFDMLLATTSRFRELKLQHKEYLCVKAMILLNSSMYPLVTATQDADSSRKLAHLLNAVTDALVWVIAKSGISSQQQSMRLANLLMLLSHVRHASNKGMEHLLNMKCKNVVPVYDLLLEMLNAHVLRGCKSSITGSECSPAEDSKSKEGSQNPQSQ
Sequence of Estrogen receptor (Homo sapiens) (P03372 whole entry, looked up, the tested form may be a part): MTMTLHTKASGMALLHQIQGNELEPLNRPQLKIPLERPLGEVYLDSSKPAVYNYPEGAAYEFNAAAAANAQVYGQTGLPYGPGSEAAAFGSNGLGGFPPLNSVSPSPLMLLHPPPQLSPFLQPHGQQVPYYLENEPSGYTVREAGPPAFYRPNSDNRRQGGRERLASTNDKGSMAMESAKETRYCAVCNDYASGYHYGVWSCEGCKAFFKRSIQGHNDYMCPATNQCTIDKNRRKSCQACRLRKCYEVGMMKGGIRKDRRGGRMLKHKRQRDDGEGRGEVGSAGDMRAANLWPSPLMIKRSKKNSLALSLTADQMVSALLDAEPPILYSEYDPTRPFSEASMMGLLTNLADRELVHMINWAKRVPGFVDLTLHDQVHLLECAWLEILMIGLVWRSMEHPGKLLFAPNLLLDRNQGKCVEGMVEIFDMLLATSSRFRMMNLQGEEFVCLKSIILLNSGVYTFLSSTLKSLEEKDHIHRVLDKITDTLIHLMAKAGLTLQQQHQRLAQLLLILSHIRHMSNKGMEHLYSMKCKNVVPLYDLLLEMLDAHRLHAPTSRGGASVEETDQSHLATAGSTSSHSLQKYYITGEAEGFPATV
Sequence of Glucocorticoid receptor (Homo sapiens) (P04150 whole entry, looked up, the tested form may be a part): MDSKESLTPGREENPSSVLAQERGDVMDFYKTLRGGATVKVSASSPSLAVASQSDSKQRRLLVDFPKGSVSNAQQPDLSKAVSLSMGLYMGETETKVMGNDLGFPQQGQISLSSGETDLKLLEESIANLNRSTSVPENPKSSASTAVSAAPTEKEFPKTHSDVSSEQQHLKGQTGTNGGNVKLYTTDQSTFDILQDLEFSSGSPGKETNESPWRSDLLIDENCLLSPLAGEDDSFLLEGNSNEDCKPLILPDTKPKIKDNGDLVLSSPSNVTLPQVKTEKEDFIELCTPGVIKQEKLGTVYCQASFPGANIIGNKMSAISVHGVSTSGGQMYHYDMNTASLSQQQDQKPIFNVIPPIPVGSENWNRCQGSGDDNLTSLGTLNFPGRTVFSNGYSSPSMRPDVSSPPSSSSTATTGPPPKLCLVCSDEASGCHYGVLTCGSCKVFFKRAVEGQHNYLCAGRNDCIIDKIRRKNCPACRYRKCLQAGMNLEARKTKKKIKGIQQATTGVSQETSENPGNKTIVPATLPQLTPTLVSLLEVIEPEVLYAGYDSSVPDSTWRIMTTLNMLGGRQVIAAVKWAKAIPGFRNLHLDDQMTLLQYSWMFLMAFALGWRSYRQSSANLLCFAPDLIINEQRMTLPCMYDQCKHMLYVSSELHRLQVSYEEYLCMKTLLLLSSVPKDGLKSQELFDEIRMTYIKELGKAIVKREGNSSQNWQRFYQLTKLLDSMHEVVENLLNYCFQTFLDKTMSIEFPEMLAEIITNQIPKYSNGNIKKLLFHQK
Sequence of Retinoic acid receptor alpha (Homo sapiens) (P10276 whole entry, looked up): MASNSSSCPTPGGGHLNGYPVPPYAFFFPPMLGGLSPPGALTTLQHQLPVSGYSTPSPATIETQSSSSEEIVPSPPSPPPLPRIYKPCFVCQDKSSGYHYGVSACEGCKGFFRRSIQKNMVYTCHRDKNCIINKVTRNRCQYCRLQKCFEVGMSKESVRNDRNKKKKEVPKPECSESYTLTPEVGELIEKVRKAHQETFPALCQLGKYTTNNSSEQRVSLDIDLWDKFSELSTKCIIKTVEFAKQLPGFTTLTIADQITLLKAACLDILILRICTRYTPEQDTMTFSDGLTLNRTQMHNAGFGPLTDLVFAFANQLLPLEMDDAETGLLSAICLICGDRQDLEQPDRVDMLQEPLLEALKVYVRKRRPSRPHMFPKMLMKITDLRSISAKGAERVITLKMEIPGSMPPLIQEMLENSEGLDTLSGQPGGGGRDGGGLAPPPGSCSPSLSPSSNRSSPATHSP

c1ccc(P(c2ccccc2)c2ccccc2)cc1
inactive: [2] | [4] | [5] | [6]
active: [1] 15.2 µM | [3] 25.4 µM

C[N+](C)(C)CC(=O)O
inactive: [1]

N#CCCCCC#N
inactive: [2] | [7] | [8] | [5] | [6]

CC(C)COP(=O)(OCC(C)C)OCC(C)C
not listed: [1] | [3] | [4] | [5] | [6] | [18] | [19]
inactive: all other assays above

CCOP(=O)(OCC)OCC
inactive: [18] | [2] | [3] | [4] | [5] | [19]

CC1CCC(=O)O1 (centres undefined)
inactive: [9]

Nc1ccccc1C(=O)OCCc1ccccc1
inactive: [18] | [9]

Oc1ccc(C2(c3ccc(O)cc3)c3ccccc3-c3ccccc32)cc1
inactive: [1] | [9] | [2]

N#CCCCl
inactive: [18]

CC(=O)c1cc2c(cc1C)C(C)(C)C(C)CC2(C)C (centres undefined)
active: [3] 5.28 µM | [4] 12.5 µM | [5] 82.1 µM
inactive: [19] | [6]

Oc1cc(Cl)ccc1Cl
not listed: [1] | [3] | [4] | [5] | [9] | [19]
inactive: all other assays above

CC1(C)[C@H](C(=O)O[C@H](C#N)c2cccc(Oc3ccccc3)c2)[C@@H]1C=C(Br)Br
active: [19] 50 µM | [6] 50 µM | [11] 23.2 µM and 29.8 µM | [12] 15.2 µM | [13] 20 µM | [16] 29.1 µM and 20 µM
inactive: [9] | [2] | [7] | [8] | [3] | [4] | [5] | [19] | [6] | [10] | [12] | [13] | [14] | [15] | [17]

CC(C)(c1cc(Cl)c(O)c(Cl)c1)c1cc(Cl)c(O)c(Cl)c1
active: [7] 39.6 µM | [8] 5.27 µM | [5] 74.7 µM | [14] 9.8 µM | [15] 6.18 µM | [17] 30.9 µM
not listed: [1] | [2] | [9] | [18]
inactive: all other assays above

C=CC(=O)OCC(CC)CCCC (centres undefined)
active: [18] 19.8 µM | [8] 0.164 µM | [19] 4.45 µM
not listed: [1]
inactive: all other assays above
